Test results reported in the OligoGym collection.
Also: reference of the scale not given here.

What follows are sequences tested against GNAQ (assay: pooled miR-30 sensor sort-seq; sequence = guide strand). Conditions: shRNA.
Work on TTTAAGAACAGAATAACCGAGG yielded a sensor-assay potency score (higher = more potent) of -0.0655. With TTGATAAACGTACTCTTGCCAC the sensor-assay potency score (higher = more potent) was -0.533. With TCGTCTATCATAGCATTCCTGG the sensor-assay potency score (higher = more potent) was -1.02. With TTGAGTGTGTCCATGGCTCTGA the sensor-assay potency score (higher = more potent) was 0.188. Work on TATCTTCATCAGAGTATCCTGA yielded a sensor-assay potency score (higher = more potent) of -0.164. In the case of TCTAAGCACATCTTGTTGCGTA, the sensor-assay potency score (higher = more potent) is reported as 0.35. ATAATTGATATTCTCGTCGTCT was tested, and the sensor-assay potency score (higher = more potent) was 0.0326.

These sequences were tested against GNAT1 in the same assay as above. Conditions: shRNA.
TAGATCTCCTTCACGTCGCGCC showed a sensor-assay potency score (higher = more potent) of -0.148. In the case of TAATCTTCATCTGCTTGACGAT, the sensor-assay potency score (higher = more potent) is reported as -0.376. TTGACGTTCTGCGTGTCGGTGG gave a sensor-assay potency score (higher = more potent) of 0.245. With TGCACCTTGATGTAGTTGCCGG the sensor-assay potency score (higher = more potent) was -1.2. Sequence TTGGGTCCATCGTAGTCCGGGA has a sensor-assay potency score (higher = more potent) of -0.616. TCCTTGATGATGATGTCGGTGA showed a sensor-assay potency score (higher = more potent) of -1.08. Work on TTGAGTGTGGTCATGGCGCGTA yielded a sensor-assay potency score (higher = more potent) of -0.473. For TTCTTTTCCAGCTCCCTGGAGT, the sensor-assay potency score (higher = more potent) was -0.257. Work on TAGCGGTGGTTGCAGATGCTGT yielded a sensor-assay potency score (higher = more potent) of -1.65. Sequence TTTGACGTTCTGCGTGTCGGTG has a sensor-assay potency score (higher = more potent) of -0.514. In the case of TAGTCCGGGAAACAGATGCTGA, the sensor-assay potency score (higher = more potent) is reported as -1.24. Work on TTCGTCGTCCTCCACTAGCACC yielded a sensor-assay potency score (higher = more potent) of -1.74.

These sequences were tested against GNLY in the same assay as above. Conditions: shRNA.
TTGGTCAACAGGTCACCCTGGG showed a sensor-assay potency score (higher = more potent) of -0.135. For ACTATCGTCAGACAGGTCCTGT, the sensor-assay potency score (higher = more potent) was -0.334. In the case of TATACACAACCTGAGGTCCTCA, the sensor-assay potency score (higher = more potent) is reported as -0.844. Work on TTTCTCCTCATCACGCAGGTGG yielded a sensor-assay potency score (higher = more potent) of -0.588. TTGGAAACACTTCTCTGGGTGG was tested, and the sensor-assay potency score (higher = more potent) was -0.134. With ATTGGAAACACTTCTCTGGGTG the sensor-assay potency score (higher = more potent) was 0.184. TTTGGTCAACAGGTCACCCTGG was tested, and the sensor-assay potency score (higher = more potent) was 0.282. With TTCAGTTTTTGGACTATCGTCA the sensor-assay potency score (higher = more potent) was 0.462. With TTTTGGTCAACAGGTCACCCTG the sensor-assay potency score (higher = more potent) was -1.53. With TTGCCAGGTCGTAGTACTCAGG the sensor-assay potency score (higher = more potent) was -1.35. In the case of TTGGACTATCGTCAGACAGGTC, the sensor-assay potency score (higher = more potent) is reported as -0.895. With TTTTGGACTATCGTCAGACAGG the sensor-assay potency score (higher = more potent) was -1.31.

What follows are sequences tested against GOLGA1 in the same assay as above. Conditions: shRNA.
In the case of TATCACATGATCTCTCTGCTCT, the sensor-assay potency score (higher = more potent) is reported as 0.568. TTATCTTCTGCAAGTTTCGGAC gave a sensor-assay potency score (higher = more potent) of -0.221. Work on TTAAGTCTGATGACATCTGATT yielded a sensor-assay potency score (higher = more potent) of -1.11. Sequence TTCGAAGAGCTCATTATCGGGT has a sensor-assay potency score (higher = more potent) of 0.0609. TTCTAATGCAATTTCAAGCTTC showed a sensor-assay potency score (higher = more potent) of 0.23. For TTGAGTTTCAGCAGTGACCTTT, the sensor-assay potency score (higher = more potent) was 0.403. Sequence TATGGTCTTATTTTTCTCCAGA has a sensor-assay potency score (higher = more potent) of -0.384. TGATCTTACTTTCTGCACCTGT showed a sensor-assay potency score (higher = more potent) of -0.0709. For TATTTTACTTAGTTCCTGCTGC, the sensor-assay potency score (higher = more potent) was 0.934.
